Assay results as given in PubChem BioAssay AID1159580 (chemical genetic matrix, 2015).
Hit rate of the full screen: of about 5,500 compounds, about 2,000 (36%) were called active. About 18% were inconclusive and are not listed. Rule as the data show it: active = normalized growth mostly below about 0.91 (no sharp cut-off); inconclusive = no clear call, values can overlap the other calls; inactive = mostly above about 0.92. Some of the results follow.

Assay: chemical genetic growth profiling, strain panel (AID 1159580);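 also: tested at 20 µM; growth read once vehicle control cultures reached saturation at 30 °C; 1 = growth at the plate median or of vehicle wells; lower values mean less growth of the strain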
Details: S. cerevisiae deletion strains, growth OD

Measured: normalized growth

CN1CC(=O)N2[C@H](c3ccc4c(c3)OCO4)c3[nH]c4ccccc4c3C[C@@H]2C1=O
inactive: locus YHR030C, strain SLT2, hits give low values 0.966 | locus YHR079C, strain IRE1, hits give low values 0.947 | locus YJL095W, strain BCK1, hits give low values 0.964 | locus YJR066W, strain TOR1, hits give low values 0.913 | locus YLR113W, strain HOG1, hits give low values 0.968 | locus YNL183C, strain NPR1, hits give low values 0.918 | locus YOR231W, strain MKK1, hits give low values 0.975 | locus YPL256C, strain CLN2, hits give low values 0.946
